These results are taken from PubChem BioAssay (NCI).

About 83,000 compounds went through this panel and 20% of them were active in at least one assay; those are over-represented in the sample as a whole.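 Single-dose data. Exposure time 48 hours. Values below 10 considered active.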 Unmarked numbers belong to inactive results. Activity calls are given as the source filed them.

Some test systems named below: NCI-H23 lung; NCI-H226 lung; NCI-H322M lung; HOP-62 NSCLC; NCI-H460 lung; NCI-H522 lung; A549/ATCC NSCLC; 786-0 renal; COLO 205 colon; DU-145 prostate.
Holding throughout (test): NCI-60 one-dose screen, 48 h (100 = growth as untreated, 0 = no growth, -100 = all killed)
Holding throughout (conditions): 10 µM

As for `Nc1c(C(=O)Nc2ccccc2)sc2nc3c(cc12)CCCC3`, the growth in the experiment on NCI-H23 lung was 38%; in the experiment with NCI-H226 lung it was 52.8%; with NCI-H322M lung, 56.9%; with HOP-62 NSCLC it was 49.9%; in the experiment with NCI-H460 lung, 10.9%; in the experiment with NCI-H522 lung, 29.7%. Also, the growth is 21.7% with A549/ATCC NSCLC, 57% in the experiment on 786-0 renal, 1.79% (active) in the experiment on COLO 205 colon and 11.1% with DU-145 prostate.
Regarding `O=C(c1ccc(Cl)cc1Cl)N1CCOCC1`, the growth in the experiment with NCI-H23 lung was 97.3%; in the experiment on NCI-H226 lung, 96.8%; in the experiment on NCI-H322M lung it was 101%; with HOP-62 NSCLC, 97%; in the experiment on NCI-H460 lung, 104%; in the experiment on NCI-H522 lung, 103%. Moreover, the growth was 98.4% in the experiment with A549/ATCC NSCLC, 97.4% in the experiment with 786-0 renal, 111% in the experiment with COLO 205 colon and 109% with DU-145 prostate.
As to `COc1ccc(-c2nc3ncccn3c2-c2nnc(-c3ccsc3C)o2)cc1`, the growth was 80.5% in the experiment on NCI-H23 lung; 61.6% with NCI-H226 lung; 84.4% in the experiment with NCI-H322M lung; 23.8% in the experiment with HOP-62 NSCLC; 59.9% with NCI-H460 lung; 53.6% in the experiment on NCI-H522 lung. Also, the growth was 78.8% in the experiment on A549/ATCC NSCLC, 90.9% in the experiment with 786-0 renal, 110% in the experiment with COLO 205 colon and 88.3% in the experiment on DU-145 prostate.
`CC(=O)O[C@]1(C)CC[C@H]2[C@H](CNCCc3ccc(Cl)cc3)C(=O)O[C@@H]2C2=C(C)C(=O)C[C@H]21`: the growth in the experiment on NCI-H23 lung was 102%; in the experiment with NCI-H226 lung, 94.9%; with NCI-H322M lung, 91.9%; in the experiment on HOP-62 NSCLC it was 94%; with NCI-H460 lung it was 106%; in the experiment with NCI-H522 lung, -33.4% (active). Moreover, the growth with A549/ATCC NSCLC is 85.6%; with 786-0 renal, 96.6%; with COLO 205 colon, 97%; in the experiment with DU-145 prostate, 89.4%.
With `COc1ccc(-c2cc(-c3cccc(NS(C)(=O)=O)c3)nc(N)c2C#N)cc1`, the growth was 37.7% with NCI-H23 lung; 62.8% with NCI-H226 lung; 44.4% in the experiment on NCI-H322M lung; 52.3% with HOP-62 NSCLC; 4.64% (active) with NCI-H460 lung; -4.96% (active) with NCI-H522 lung. In addition, the growth with A549/ATCC NSCLC is 33.6%; in the experiment with 786-0 renal, 42.9%; in the experiment on COLO 205 colon it was -27% (active); in the experiment on DU-145 prostate, 5.82% (active).
Take `CCN(CCCCCCCCCCN1CC(=O)N(CCCCCCCCCCN(CC)Cc2ccccc2OC)CC1=O)Cc1ccccc1OC`: the growth is -26.1% (active) in the experiment on NCI-H23 lung; -2.55% (active) with NCI-H226 lung; 18.4% in the experiment with NCI-H322M lung; -71.6% (active) in the experiment on HOP-62 NSCLC; -93.3% (active) in the experiment on NCI-H460 lung; -74% (active) in the experiment with NCI-H522 lung. Besides, the growth in the experiment on A549/ATCC NSCLC is -48.8% (active); in the experiment on 786-0 renal it was -72.5% (active); in the experiment with COLO 205 colon, -91.6% (active); in the experiment with DU-145 prostate, -52.9% (active).
For the compound `COc1cc(-c2cc(C(=O)N3CCN(C(=O)c4ccccc4NCc4cccs4)CC3)nc3cc(-c4ccccc4)nn23)cc(OC)c1OC`, the growth was 85.6% with NCI-H23 lung; 78.7% with NCI-H226 lung; 72.1% with NCI-H322M lung; 87.5% with HOP-62 NSCLC; 38.4% in the experiment on NCI-H460 lung; 18.6% with NCI-H522 lung. In addition, the growth with A549/ATCC NSCLC is 50.7%; in the experiment with 786-0 renal, 85.2%; in the experiment on COLO 205 colon, 56.1%; with DU-145 prostate it was 81.7%.
`Cc1ccc(CC#N)cc1C`: the growth with NCI-H23 lung is 110%; with NCI-H226 lung, 96.1%; in the experiment on NCI-H322M lung it was 101%; in the experiment with HOP-62 NSCLC, 101%; in the experiment on NCI-H460 lung it was 99.1%; with NCI-H522 lung, 98%. Further, the growth with A549/ATCC NSCLC was 109%; in the experiment with 786-0 renal it was 103%; with COLO 205 colon, 111%; in the experiment on DU-145 prostate, 85.4%.
For the compound `Cc1c(Cl)cccc1NC(=O)c1sc2nc3c(cc2c1N)C(=O)CCC3`, the growth in the experiment on NCI-H23 lung was 16.4%; with NCI-H226 lung it was 55.8%; in the experiment on NCI-H322M lung it was 27.8%; in the experiment with HOP-62 NSCLC it was 34%; with NCI-H460 lung it was 4.71% (active); with NCI-H522 lung, -28.4% (active). Also, the growth is 16.7% in the experiment on A549/ATCC NSCLC, 37.7% in the experiment on 786-0 renal, -30% (active) in the experiment with COLO 205 colon and -17.7% (active) in the experiment with DU-145 prostate.
In the case of `O=C(NC(Cc1ccc(O)cc1)C(=O)N=Nc1c(O)[nH]c2ccccc12)c1ccccc1` (stereo not given), the growth in the experiment on NCI-H23 lung was 95%; in the experiment with NCI-H226 lung it was 100%; in the experiment on NCI-H322M lung, 102%; in the experiment with HOP-62 NSCLC it was 93.3%; in the experiment on NCI-H460 lung, 107%; in the experiment with NCI-H522 lung, 97.1%. The growth is 99.5% in the experiment on A549/ATCC NSCLC, 98.9% in the experiment with 786-0 renal, 109% in the experiment with COLO 205 colon and 108% with DU-145 prostate.
On to `COC(=O)c1ccc(=O)oc1`, for which the growth in the experiment with NCI-H23 lung was 93%; in the experiment with NCI-H226 lung, 101%; in the experiment with NCI-H322M lung, 106%; in the experiment on HOP-62 NSCLC, 96.1%; with NCI-H460 lung it was 110%; in the experiment on NCI-H522 lung, 99.9%. Also, the growth is 101% in the experiment with A549/ATCC NSCLC, 99.4% with 786-0 renal, 119% in the experiment with COLO 205 colon and 114% with DU-145 prostate.
With `Cc1occc1-c1nnc(SCC(=O)c2ccc(NC(=O)CC(C)C)cc2)o1`, the growth in the experiment on NCI-H23 lung is 110%; in the experiment on NCI-H226 lung, 109%; in the experiment with NCI-H322M lung, 106%; with HOP-62 NSCLC, 99.6%; in the experiment with NCI-H460 lung, 108%; in the experiment with NCI-H522 lung it was 81.9%. Further, the growth was 87.7% in the experiment with A549/ATCC NSCLC, 96.3% with 786-0 renal, 110% with COLO 205 colon and 109% in the experiment on DU-145 prostate.
